Targets with a hit are over-represented here; the source holds about 7,900 in all. About 0.6% of all pairs of compound and target were hits.
Assays:
Test in all cases: log2 fold change, soluble protein after heating vs DMSO (PISA); higher = thermal stabilisation; K562 cells, 10 uM, 30 min; active = over 0.2 and 3.5 SD of the protein, either way, in both replicates (recomputed)
[1] = compound: C1=CC=C(C=C1)[C@H](COC2=CC3=C(C=C2)NC(=O)N3)NC(=O)C4=CC=CN(C4=O)CC5=CC(=C(C=C5)F)F
In short: (§1)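 K562 cells (2×10^6 cells/mL) were treated with 10 μM compound for 30 min, and aliquots were heated for 3 min over 48°C-58°C. Pooled aliquots were extracted in PBS with 0.5% NP-40 at 4°C, and the supernatant after 21,000xg for 90 min was measured by TMTpro 16plex LC-MS/MS with channel sums equalised. Reported thermal stability, relative to control samples and from duplicates, is a log2 fold change.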

[2] = compound: CC1=C(SC2=C1C(=N[C@H](C3=NN=C(N32)C)CC(=O)N)C4=CC=C(C=C4)Cl)C
In short: as §1

[3] = compound: CC1=C2C(=CC=C1)N=C(N(C2=O)C3=CC=CC=C3C)CN4C=NC5=C(N=CN=C54)N
In short: as §1

[4] = compound: Cc1sc2c(c1C)C(c1ccc(Cl)cc1)=N[C@@H](CC(=O)OC(C)(C)C)c1nnc(C)n1-2
In short: as §1

[5] = compound: c1ccc([C@@H]2C[C@H]2NC2CCNCC2)cc1
In short: as §1

Measured: log2 fold change

RNF41 (UniProt Q9H4P4)
inactive: [1] 0.039

RDH10 (UniProt Q8IZV5)
UniProt Q8IZV5, sequence (Q8IZV5 whole entry, looked up): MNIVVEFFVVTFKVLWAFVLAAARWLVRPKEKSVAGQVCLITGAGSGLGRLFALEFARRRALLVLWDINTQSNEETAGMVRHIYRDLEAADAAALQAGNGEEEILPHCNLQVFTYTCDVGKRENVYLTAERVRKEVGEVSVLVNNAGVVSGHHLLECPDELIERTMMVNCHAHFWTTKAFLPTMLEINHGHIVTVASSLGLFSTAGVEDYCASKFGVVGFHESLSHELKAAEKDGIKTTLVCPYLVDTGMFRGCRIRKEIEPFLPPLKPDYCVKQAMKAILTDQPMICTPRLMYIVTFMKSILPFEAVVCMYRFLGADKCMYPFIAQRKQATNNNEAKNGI
inactive: [1] 0.113 | [2] 0.08 | [3] 0.098 | [4] -0.058 | [5] -0.031

RBM33 (UniProt Q96EV2)
inactive: [1] 0.002 | [2] -0.018 | [3] 0.029 | [4] -0.004 | [5] 0.012

RPS12 (UniProt P25398)
inactive: [1] 0.032 | [2] -0.092 | [3] -0.066 | [4] 0.011 | [5] -0.019

RALY (UniProt Q9UKM9)
inactive: [1] 0.102 | [2] -0.379 | [3] -0.243 | [4] 0.031 | [5] 0.003

RPS4X (UniProt P62701)
inactive: [1] 0.105 | [2] -0.255 | [3] -0.232 | [4] 0.148 | [5] 0.001

RALA (UniProt P11233)
inactive: [1] 0.021 | [2] 0.046 | [3] 0.027 | [4] -0.016 | [5] 0.069

SERPINA7 (UniProt P05543)
UniProt P05543, sequence (P05543 whole entry, looked up): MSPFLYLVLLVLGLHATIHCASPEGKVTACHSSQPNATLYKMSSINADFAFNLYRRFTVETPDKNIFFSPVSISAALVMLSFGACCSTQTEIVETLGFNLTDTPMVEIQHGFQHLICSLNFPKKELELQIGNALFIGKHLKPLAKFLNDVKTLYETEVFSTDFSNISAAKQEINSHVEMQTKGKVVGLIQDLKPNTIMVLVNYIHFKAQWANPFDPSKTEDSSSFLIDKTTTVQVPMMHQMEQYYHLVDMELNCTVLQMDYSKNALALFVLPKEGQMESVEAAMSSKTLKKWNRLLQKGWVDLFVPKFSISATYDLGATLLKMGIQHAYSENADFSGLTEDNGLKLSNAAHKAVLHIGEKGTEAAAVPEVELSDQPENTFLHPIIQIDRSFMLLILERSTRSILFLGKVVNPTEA
inactive: [1] -0.014 | [2] -0.001 | [3] 0.1 | [4] 0.12 | [5] 0.128

SEC23A (UniProt Q15436)
inactive: [1] 0.006 | [2] 0.052 | [3] 0.078 | [4] 0.027 | [5] 0.075

RANBP2 (UniProt P49792)
inactive: [1] -0.094 | [2] 0 | [3] 0.114 | [4] -0.085 | [5] -0.089

RNASET2 (UniProt O00584)
inactive: [1] 0.037 | [2] -0.038 | [3] 0.063 | [4] -0.013 | [5] 0.012

SAMSN1 isoform 3 (UniProt Q9NSI8)
inactive: [1] -0.028 | [2] 0.014 | [3] 0.025 | [4] -0.01 | [5] -0.01

SAFB2 (UniProt Q14151)
inactive: [1] 0.051 | [2] -0.087 | [3] -0.103 | [4] 0.045 | [5] 0

RPS2 (UniProt P15880)
inactive: [1] 0.123 | [2] -0.222 | [3] -0.222 | [4] 0.113 | [5] 0

RB1CC1 (UniProt Q8TDY2)
UniProt Q8TDY2, sequence (Q8TDY2 whole entry, looked up): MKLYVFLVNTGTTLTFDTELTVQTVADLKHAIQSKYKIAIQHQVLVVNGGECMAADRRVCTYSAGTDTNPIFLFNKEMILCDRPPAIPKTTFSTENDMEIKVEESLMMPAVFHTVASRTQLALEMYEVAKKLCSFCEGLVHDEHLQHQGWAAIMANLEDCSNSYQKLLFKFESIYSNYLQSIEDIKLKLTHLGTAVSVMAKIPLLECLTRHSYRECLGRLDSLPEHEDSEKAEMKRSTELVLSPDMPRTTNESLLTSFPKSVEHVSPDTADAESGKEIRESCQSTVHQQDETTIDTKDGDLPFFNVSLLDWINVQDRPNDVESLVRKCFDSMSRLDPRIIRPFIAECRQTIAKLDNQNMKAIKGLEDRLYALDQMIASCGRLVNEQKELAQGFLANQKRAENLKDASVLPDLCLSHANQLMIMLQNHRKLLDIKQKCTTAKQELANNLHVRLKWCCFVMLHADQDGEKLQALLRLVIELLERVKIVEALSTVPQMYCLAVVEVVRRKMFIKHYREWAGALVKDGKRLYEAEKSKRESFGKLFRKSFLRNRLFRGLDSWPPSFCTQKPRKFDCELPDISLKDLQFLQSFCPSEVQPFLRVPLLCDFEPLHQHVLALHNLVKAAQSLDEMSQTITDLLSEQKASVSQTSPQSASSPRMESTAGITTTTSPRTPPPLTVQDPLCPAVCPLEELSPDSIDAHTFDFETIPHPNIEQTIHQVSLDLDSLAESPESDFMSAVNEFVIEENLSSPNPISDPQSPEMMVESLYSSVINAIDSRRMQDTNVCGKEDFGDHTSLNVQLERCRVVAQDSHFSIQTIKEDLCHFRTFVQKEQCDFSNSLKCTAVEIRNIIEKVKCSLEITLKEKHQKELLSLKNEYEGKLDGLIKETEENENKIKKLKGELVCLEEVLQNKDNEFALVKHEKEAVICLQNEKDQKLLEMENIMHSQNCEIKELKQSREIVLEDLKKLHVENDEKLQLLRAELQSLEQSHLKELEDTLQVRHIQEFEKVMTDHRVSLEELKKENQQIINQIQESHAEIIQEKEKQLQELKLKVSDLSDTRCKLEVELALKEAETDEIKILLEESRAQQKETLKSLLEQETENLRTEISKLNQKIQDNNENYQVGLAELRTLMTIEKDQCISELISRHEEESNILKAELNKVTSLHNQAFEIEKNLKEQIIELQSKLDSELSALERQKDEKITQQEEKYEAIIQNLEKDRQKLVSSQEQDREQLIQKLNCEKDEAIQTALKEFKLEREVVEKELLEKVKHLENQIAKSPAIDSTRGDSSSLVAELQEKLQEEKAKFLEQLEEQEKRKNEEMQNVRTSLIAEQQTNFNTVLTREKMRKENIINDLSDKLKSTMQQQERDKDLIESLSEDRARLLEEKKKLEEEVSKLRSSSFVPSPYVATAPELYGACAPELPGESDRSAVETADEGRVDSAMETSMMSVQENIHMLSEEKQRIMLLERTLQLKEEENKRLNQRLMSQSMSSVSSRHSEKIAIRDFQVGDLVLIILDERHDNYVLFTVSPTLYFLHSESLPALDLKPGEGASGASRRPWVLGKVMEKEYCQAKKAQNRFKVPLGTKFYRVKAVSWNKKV
inactive: [1] 0.198 | [2] 0.096 | [3] 0.032 | [4] 0.029 | [5] -0.063

RPS19 (UniProt P39019)
inactive: [1] 0.108 | [2] -0.158 | [3] -0.197 | [4] 0.107 | [5] -0.002

RDH13 (UniProt Q8NBN7)
UniProt Q8NBN7, sequence (Q8NBN7 whole entry, looked up): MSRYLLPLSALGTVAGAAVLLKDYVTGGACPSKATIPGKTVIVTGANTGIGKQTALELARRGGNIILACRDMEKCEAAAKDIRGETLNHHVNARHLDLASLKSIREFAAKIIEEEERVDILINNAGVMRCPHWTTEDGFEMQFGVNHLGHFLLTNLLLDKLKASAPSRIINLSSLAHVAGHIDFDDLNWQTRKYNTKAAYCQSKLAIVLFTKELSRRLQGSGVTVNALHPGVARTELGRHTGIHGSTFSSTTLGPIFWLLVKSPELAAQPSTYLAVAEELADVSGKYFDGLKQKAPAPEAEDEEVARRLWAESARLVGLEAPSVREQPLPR
inactive: [1] -0.013 | [2] 0.052 | [3] 0.032 | [4] 0.013 | [5] -0.062

RPS14 (UniProt P62263)
inactive: [1] 0.041 | [2] -0.162 | [3] -0.238 | [4] 0.078 | [5] -0.036

SLBP (UniProt Q14493)
inactive: [1] -0.092 | [2] -0.056 | [3] 0.042 | [4] 0.059 | [5] 0.034

SERINC3 (UniProt Q13530)
inactive: [1] -0.062 | [2] 0.045 | [3] 0.071 | [4] -0.062 | [5] 0.133

RPRD1B (UniProt Q9NQG5)
inactive: [1] -0.006 | [2] 0.06 | [3] 0.043 | [4] 0.009 | [5] 0.014

ROR2 (UniProt Q01974)
inactive: [1] -0.062 | [2] 0.004 | [3] 0.023 | [4] -0.048 | [5] -0.035

SEC24A (UniProt O95486)
UniProt O95486, sequence (O95486 whole entry, looked up): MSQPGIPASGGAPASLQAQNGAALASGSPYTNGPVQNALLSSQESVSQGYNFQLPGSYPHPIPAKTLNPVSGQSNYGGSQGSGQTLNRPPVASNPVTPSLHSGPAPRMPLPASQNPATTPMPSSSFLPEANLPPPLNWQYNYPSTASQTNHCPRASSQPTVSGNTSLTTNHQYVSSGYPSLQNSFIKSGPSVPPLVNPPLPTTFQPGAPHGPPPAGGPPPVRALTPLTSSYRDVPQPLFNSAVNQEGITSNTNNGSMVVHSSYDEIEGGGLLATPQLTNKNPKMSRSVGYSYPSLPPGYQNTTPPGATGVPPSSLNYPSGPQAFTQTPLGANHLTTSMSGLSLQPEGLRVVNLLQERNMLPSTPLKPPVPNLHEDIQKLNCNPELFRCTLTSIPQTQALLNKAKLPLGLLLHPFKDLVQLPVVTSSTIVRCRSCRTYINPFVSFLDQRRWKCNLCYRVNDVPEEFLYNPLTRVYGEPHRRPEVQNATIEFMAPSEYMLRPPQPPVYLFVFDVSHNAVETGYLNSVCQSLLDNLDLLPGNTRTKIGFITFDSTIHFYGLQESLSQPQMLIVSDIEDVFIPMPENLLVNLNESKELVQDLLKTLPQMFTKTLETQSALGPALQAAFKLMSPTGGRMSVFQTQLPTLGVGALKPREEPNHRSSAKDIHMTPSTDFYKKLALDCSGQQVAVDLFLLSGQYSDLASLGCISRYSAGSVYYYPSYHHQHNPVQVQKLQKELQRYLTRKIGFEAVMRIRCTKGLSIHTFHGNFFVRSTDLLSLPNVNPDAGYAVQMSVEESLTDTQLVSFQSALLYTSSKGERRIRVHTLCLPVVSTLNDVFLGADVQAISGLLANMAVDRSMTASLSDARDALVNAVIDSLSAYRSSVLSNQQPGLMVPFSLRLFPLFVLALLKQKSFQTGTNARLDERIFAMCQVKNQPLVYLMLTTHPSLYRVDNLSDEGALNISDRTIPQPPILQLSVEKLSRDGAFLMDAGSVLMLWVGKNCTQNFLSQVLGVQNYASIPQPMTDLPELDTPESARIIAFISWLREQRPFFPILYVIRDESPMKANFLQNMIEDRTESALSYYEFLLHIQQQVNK
inactive: [1] -0.022 | [2] 0.02 | [3] 0.014 | [4] -0.027 | [5] -0.021

RPS15 (UniProt P62841)
inactive: [1] 0.126 | [2] -0.113 | [3] -0.02 | [4] 0.122 | [5] 0.106

RAB3IL1 (UniProt E9PK89)
inactive: [1] 0.05 | [2] 0.259 | [3] -0.107 | [4] 0.15 | [5] -0.136

RRS1 (UniProt Q15050)
inactive: [1] 0.168 | [2] -0.368 | [3] -0.187 | [4] 0.246 | [5] -0.006

RNF167 (UniProt Q9H6Y7)
inactive: [1] -0.025 | [2] -0.011 | [3] 0.002 | [4] -0.017 | [5] 0.001

RETSAT (UniProt Q6NUM9)
inactive: [1] 0.028 | [2] 0.114 | [3] 0.119 | [4] -0.15 | [5] 0.042

RRAGB (UniProt Q5VZM2)
inactive: [1] 0.046 | [2] -0.028 | [3] -0.088 | [4] -0.01 | [5] 0.02

RAF1 isoform 2 (UniProt P04049)
UniProt P04049, sequence (P04049 whole entry, looked up): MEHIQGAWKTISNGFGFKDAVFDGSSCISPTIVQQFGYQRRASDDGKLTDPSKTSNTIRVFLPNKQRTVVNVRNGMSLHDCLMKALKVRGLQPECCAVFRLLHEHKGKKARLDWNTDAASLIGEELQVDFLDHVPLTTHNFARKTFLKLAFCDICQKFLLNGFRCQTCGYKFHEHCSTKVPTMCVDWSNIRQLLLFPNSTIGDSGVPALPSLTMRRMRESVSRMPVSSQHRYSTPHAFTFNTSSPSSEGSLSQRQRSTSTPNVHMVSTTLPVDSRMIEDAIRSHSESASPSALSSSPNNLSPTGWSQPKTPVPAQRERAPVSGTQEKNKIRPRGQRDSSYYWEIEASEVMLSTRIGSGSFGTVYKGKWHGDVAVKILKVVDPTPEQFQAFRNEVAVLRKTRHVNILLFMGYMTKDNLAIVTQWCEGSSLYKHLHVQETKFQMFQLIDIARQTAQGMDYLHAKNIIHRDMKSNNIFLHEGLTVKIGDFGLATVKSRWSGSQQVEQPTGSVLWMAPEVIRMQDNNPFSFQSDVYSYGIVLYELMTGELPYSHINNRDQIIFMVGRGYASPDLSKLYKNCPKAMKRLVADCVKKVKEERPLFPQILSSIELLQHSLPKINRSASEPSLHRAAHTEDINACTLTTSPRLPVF
inactive: [1] -0.08 | [2] 0.201 | [3] 0.222 | [4] -0.07 | [5] -0.105

RHEB (UniProt Q15382)
inactive: [1] 0.008 | [2] 0.04 | [3] 0.055 | [4] -0.048 | [5] -0.001

SELENOH (UniProt Q8IZQ5)
inactive: [1] 0.049 | [2] -0.107 | [3] -0.258 | [4] -0.028 | [5] 0.08

SCYL3 isoform 2 (UniProt Q8IZE3)
inactive: [1] -0.014 | [2] -0.006 | [3] 0.055 | [4] 0.041 | [5] -0.113

RNF220 (UniProt Q5VTB9)
inactive: [1] 0.004 | [2] 0.072 | [3] 0.14 | [4] -0.045 | [5] 0.038

RUFY1 (UniProt Q96T51)
inactive: [1] -0.006 | [2] -0.029 | [3] 0.041 | [4] 0.002 | [5] -0.028

RRP12 (UniProt Q5JTH9)
inactive: [1] -0.015 | [2] -0.068 | [3] 0.045 | [4] 0.001 | [5] 0

RNPS1 (UniProt Q15287)
inactive: [1] -0.019 | [2] 0.001 | [3] 0.032 | [4] 0.119 | [5] 0.061

SDHC (UniProt Q99643)
inactive: [1] -0.052 | [2] 0.004 | [3] -0.056 | [4] -0.018 | [5] 0.163

RPS6KA1 isoform 2 (UniProt Q15418)
inactive: [1] -0.059 | [2] 0.048 | [3] 0.051 | [4] -0.009 | [5] -0.018

SH3GL1 (UniProt Q99961)
inactive: [1] -0.073 | [2] 0 | [3] 0.118 | [4] 0.002 | [5] -0.049

SEC16A isoform 5 (UniProt O15027)
inactive: [1] 0.014 | [2] 0.012 | [3] 0.154 | [4] 0.011 | [5] -0.006

RGS10 (UniProt O43665)
inactive: [1] 0.014 | [2] 0.042 | [3] -0.035 | [4] -0.022 | [5] -0.058

SHROOM2 (UniProt Q13796)
inactive: [1] 0.105 | [2] 0.102 | [3] 0.103 | [4] -0.008 | [5] -0.072

RBM25 (UniProt P49756)
inactive: [1] -0.025 | [2] 0 | [3] 0.005 | [4] 0.051 | [5] 0.112

RBIS (UniProt Q8N0T1)
UniProt Q8N0T1, sequence (Q8N0T1 whole entry, looked up): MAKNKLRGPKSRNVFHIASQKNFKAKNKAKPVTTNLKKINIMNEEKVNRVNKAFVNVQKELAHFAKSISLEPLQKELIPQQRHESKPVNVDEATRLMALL
inactive: [1] 0.035 | [2] -0.034 | [3] -0.02 | [4] 0.101 | [5] 0

RPS20 isoform 2 (UniProt P60866)
inactive: [1] -0.002 | [2] -0.114 | [3] -0.051 | [4] 0.059 | [5] 0

SCG3 (UniProt Q8WXD2)
inactive: [1] 0.131 | [2] 0.034 | [3] 0.09 | [4] 0 | [5] 0.051

RNF14 (UniProt Q9UBS8)
inactive: [1] -0.031 | [2] -0.005 | [3] -0.048 | [4] -0.013 | [5] 0.03

RRP36 (UniProt Q96EU6)
inactive: [1] 0.119 | [2] -0.266 | [3] -0.228 | [4] 0.245 | [5] 0.019

SLC1A5 (UniProt Q15758)
inactive: [1] -0.003 | [2] 0.035 | [3] -0.026 | [4] 0.013 | [5] 0.022

RBM17 (UniProt Q96I25)
inactive: [1] -0.038 | [2] 0.017 | [3] 0.049 | [4] 0.003 | [5] -0.013

SDCBP (UniProt O00560)
inactive: [1] 0.029 | [2] -0.031 | [3] -0.067 | [4] 0.04 | [5] -0.102

SAAL1 (UniProt Q96ER3)
inactive: [1] -0.054 | [2] 0.03 | [3] 0.046 | [4] 0.109 | [5] -0.043

RETREG3 (UniProt Q86VR2)
UniProt Q86VR2, sequence (Q86VR2 whole entry, looked up): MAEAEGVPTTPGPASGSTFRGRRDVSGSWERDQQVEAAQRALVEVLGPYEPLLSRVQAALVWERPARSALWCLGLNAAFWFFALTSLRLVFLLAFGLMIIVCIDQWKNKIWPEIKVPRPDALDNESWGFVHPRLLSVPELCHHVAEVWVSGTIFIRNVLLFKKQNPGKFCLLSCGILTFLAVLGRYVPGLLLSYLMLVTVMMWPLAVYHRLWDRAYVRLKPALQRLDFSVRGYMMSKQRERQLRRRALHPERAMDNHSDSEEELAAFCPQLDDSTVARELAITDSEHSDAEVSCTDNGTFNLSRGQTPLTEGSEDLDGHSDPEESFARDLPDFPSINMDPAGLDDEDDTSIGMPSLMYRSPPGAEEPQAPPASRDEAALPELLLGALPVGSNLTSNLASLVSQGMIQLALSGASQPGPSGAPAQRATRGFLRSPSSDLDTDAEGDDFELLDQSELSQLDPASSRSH
inactive: [1] 0.076 | [2] 0.085 | [3] 0.007 | [4] -0.046 | [5] -0.037
